{"source": "PubChem BioAssay (NCATS)", "note": "Inconclusive results are not listed. Values without a mark were called inactive. Active and inactive are the calls of the source. Calls come from the whole dose curve; as a rule, active = well fitted inhibition curve with a large enough effect; inconclusive = small, poorly fitted or top-dose-only effect; inactive = flat fitted curve, though single readings scatter. % is set by controls: 0 for no effect and ±100 for the full control effect; potency is the fitted concentration of half-maximal effect."}
{"experiment": "Drug repurposing screens with cells derived from glioblastoma tumor samples (AID 1345199); note: nearly all actives have a fitted effect of over 40% in size", "settings": "GBM patient neurospheres viability, ATP luminescence, 48 h; at 46 µM (top of the series); tumour line A", "procedure,_shortened": "(§1)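 Primary testing used CD133+ neurospheres from four GBM patients, seven concentrations, 48 h exposure and ATP-based viability; confirmation added three slower-growing patient lines.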", "units": {"activity, negative = cell killing": "%"}}
{"molecule": "O=C(O)c1nc(=O)[nH]c(=O)[nH]1", "activity, negative = cell killing": -9.41}
{"molecule": "CCC[C@H](N[C@@H](C)C(=O)N1[C@@H]2CCCC[C@H]2C[C@H]1C(=O)O)C(=O)OCC", "activity, negative = cell killing": -33}
{"molecule": "N#Cc1c(N(CC(=O)O)CC(=O)O)sc(C(=O)O)c1CC(=O)O", "activity, negative = cell killing": -24.3}
{"experiment": "Drug repurposing screens with cells derived from glioblastoma tumor samples (AID 1345199); note: nearly all actives have a fitted effect of over 40% in size", "settings": "GBM patient neurospheres viability, ATP luminescence, 48 h; at 46.1 µM (top of the series); tumour line C", "procedure,_shortened": "as §1", "units": {"activity, negative = cell killing": "%"}}
{"molecule": "O=C(O)c1nc(=O)[nH]c(=O)[nH]1", "activity, negative = cell killing": -6.32}
{"molecule": "CCC(=O)OCC(=O)[C@@]1(OC(=O)CC)[C@@H](C)C[C@@H]2[C@H]3CCC4=CC(=O)C=C[C@]4(C)[C@@]3(F)[C@@H](O)C[C@@]21C", "activity, negative = cell killing": 2.82}
{"molecule": "CC[C@H]1OC(=O)[C@H](C)[C@@H](O[C@H]2C[C@@](C)(OC)[C@@H](O)[C@H](C)O2)[C@H](C)[C@@H](O[C@@H]2O[C@H](C)C[C@H](N(C)C)[C@H]2O)[C@](C)(O)C[C@H](C)C(=NOCOCCOC)[C@H](C)[C@@H](O)[C@]1(C)O", "activity, negative = cell killing": -6.06}
{"molecule": "Fc1ccc(C(c2ccc(F)cc2)N2CCN(CC=Cc3ccccc3)CC2)cc1", "activity, negative = cell killing": -6.32}
{"molecule": "CCC[C@H](N[C@@H](C)C(=O)N1[C@@H]2CCCC[C@H]2C[C@H]1C(=O)O)C(=O)OCC", "activity, negative = cell killing": -16.9}
{"molecule": "COc1cc2c(cc1OC)CC(=O)N(CCCN(C)C[C@H]1Cc3cc(OC)c(OC)cc31)CC2", "activity, negative = cell killing": -34}
{"molecule": "CN1CCN2c3ncccc3Cc3ccccc3C2C1", "note": "(configuration not stated)", "activity, negative = cell killing": 14.4}
{"molecule": "CN1CC(=O)N2C(Cc3c([nH]c4ccccc34)[C@H]2c2ccc3c(c2)OCO3)C1=O", "note": "(some centres not stated)", "activity, negative = cell killing": -21.6}
{"molecule": "N#Cc1c(N(CC(=O)O)CC(=O)O)sc(C(=O)O)c1CC(=O)O", "activity, negative = cell killing": 4.23}
{"molecule": "CC(C)CN(C[C@@H](O)[C@H](Cc1ccccc1)NC(=O)O[C@H]1CO[C@H]2OCC[C@H]21)S(=O)(=O)c1ccc(N)cc1", "activity, negative = cell killing": -17}
{"molecule": "CC(C)(CO)[C@@H](O)C(=O)NCCC(=O)O", "activity, negative = cell killing": -2.72}
{"molecule": "CCCCCCCCCCCCCCCC(=O)O[C@H]1[C@@H](O)[C@@H](O)[C@@H]([C@H](NC(=O)[C@@H]2C[C@@H](CCC)CN2C)[C@H](C)Cl)O[C@@H]1SC", "activity, negative = cell killing": 10.8}
{"experiment": "Drug repurposing screens with cells derived from glioblastoma tumor samples (AID 1345199); note: nearly all actives have a fitted effect of over 40% in size", "settings": "GBM patient neurospheres viability, ATP luminescence, 48 h; tumour line A", "procedure,_shortened": "as §1"}
{"molecule": "CCC(=O)OCC(=O)[C@@]1(OC(=O)CC)[C@@H](C)C[C@@H]2[C@H]3CCC4=CC(=O)C=C[C@]4(C)[C@@]3(F)[C@@H](O)C[C@@]21C", "Potency": "11.2 µM (active)"}
{"molecule": "Fc1ccc(C(c2ccc(F)cc2)N2CCN(CC=Cc3ccccc3)CC2)cc1", "Potency": "2.82 µM (active)"}
{"molecule": "COc1cc2c(cc1OC)CC(=O)N(CCCN(C)C[C@H]1Cc3cc(OC)c(OC)cc31)CC2", "Potency": "11.2 µM (active)"}
{"molecule": "Clc1ccc(COC(Cn2ccnc2)c2ccc(Cl)cc2Cl)c(Cl)c1", "note": "(configuration not stated)", "Potency": "5.62 µM (active)"}
{"molecule": "CN1CC(=O)N2C(Cc3c([nH]c4ccccc34)[C@H]2c2ccc3c(c2)OCO3)C1=O", "note": "(some centres not stated)", "Potency": "11.2 µM (active)"}
{"molecule": "CC(C)CN(C[C@@H](O)[C@H](Cc1ccccc1)NC(=O)O[C@H]1CO[C@H]2OCC[C@H]21)S(=O)(=O)c1ccc(N)cc1", "Potency": "17.8 µM (active)"}
{"molecule": "CCCCCCCCCCCCCCCC(=O)O[C@H]1[C@@H](O)[C@@H](O)[C@@H]([C@H](NC(=O)[C@@H]2C[C@@H](CCC)CN2C)[C@H](C)Cl)O[C@@H]1SC", "Potency": "17.8 µM (active)"}
